Only some compounds are listed: those with a hit (about 18% of all), similar ones and a draw of the others.
HepG2 viability – counter-screen for TGF-b inhibitors: cytotoxicity in HepG2 cells. Potency, µM (doses to about 46.1 µM), actives largely listed as cytotoxic. HepG2 CAGA-GFP viability, ATP luminescence, 18 h. AID 588856. 410,000 compounds, 0.76% hits
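HepG2 CAGA-GFP cells (1000/well, DMEM with 1% FBS) received compound, then TGF-beta at 500 pg/mL final, and were incubated 18 hours at 37 degrees C. Viability was read by CellTiter-Glo luminescence. Media-only wells were set as complete cell-killing and DMSO as no toxicity.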
TDP1 block – inhibitors of human tyrosyl-DNA phosphodiesterase TDP1; AID 485290; recombinant TDP1, AlphaScreen DNA substrate cleavage; Q9NUW8; 350,000 compounds, 0.28% hits; Potency, µM (series often up to 130 µM), usual class: inhibitors; note: nearly all actives have a fitted effect of over 40% in size
Target sequence (Q9NUW8 whole entry, looked up): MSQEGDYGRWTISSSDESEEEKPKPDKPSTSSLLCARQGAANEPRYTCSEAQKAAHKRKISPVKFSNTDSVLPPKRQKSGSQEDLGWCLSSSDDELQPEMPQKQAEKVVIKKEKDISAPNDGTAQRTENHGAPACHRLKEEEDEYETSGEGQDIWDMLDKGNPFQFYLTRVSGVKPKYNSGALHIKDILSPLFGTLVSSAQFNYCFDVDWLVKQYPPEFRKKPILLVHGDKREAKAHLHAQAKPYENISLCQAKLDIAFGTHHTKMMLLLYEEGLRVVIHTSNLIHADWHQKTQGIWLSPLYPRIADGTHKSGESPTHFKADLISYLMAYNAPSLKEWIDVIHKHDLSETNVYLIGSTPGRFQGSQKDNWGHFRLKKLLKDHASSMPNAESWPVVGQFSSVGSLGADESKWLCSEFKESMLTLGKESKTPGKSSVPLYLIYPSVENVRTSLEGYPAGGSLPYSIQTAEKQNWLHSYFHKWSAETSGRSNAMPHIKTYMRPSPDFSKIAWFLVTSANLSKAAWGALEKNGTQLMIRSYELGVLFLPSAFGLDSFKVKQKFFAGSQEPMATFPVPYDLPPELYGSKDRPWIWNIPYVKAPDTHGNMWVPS
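AlphaScreen read-out: signal falls as enzyme removes the 3' tyrosine-FITC from a 5'-biotinylated DNA oligo (15 nM, 5 min, RT). Enzyme was E. coli-made recombinant Tdp1 at 1 nM, exposed to compound for 15 min beforehand; beads 10 ug/ml, 10 min.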
TDP1 cell noCPT – qHTS for Inhibitors of human tyrosyl-DNA phosphodiesterase 1 (TDP1): qHTS in cells in absence of CPT; DT40 Tdp1-/- hTDP1 cells, no CPT, ATP luminescence, 48 h; Potency, µM (titrated, usually from 46.2 µM), most hits filed as inhibitors; 420,000 compounds, 15% hits; AID 686978, 2013; note: nearly all actives have a fitted effect of over 55% in size
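Seeded 400 DT40-hTDP1 cells/well (vehicle DMSO, no 20 nM CPT); pinned compounds; ≥48 hr at 37 °C; CellTiter-Glo luminescence as viability measure.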
DT40 TDP1 CPT – DT40-hTDP1 cell growth loss with CPT; chicken DT40 Tdp1-/-;hTDP1 cells + 20 nM CPT, ATP luminescence, 48 h; Potency, µM (top dose mostly 46.2 µM), hits mostly inhibitors; 420,000 compounds, 12% hits; AID 686979; note: nearly all actives have a fitted effect of over 55% in size
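Chicken DT40 Tdp1-/- cells stably complemented with human TDP1 were seeded at 400 cells/well in medium containing 20 nM camptothecin, exposed to pin-transferred compounds, and grown at 37 °C for at least 48 hr. Viability was read as ATP luminescence.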
IL1B secr inh – inflammasome signaling inhibition, IL-1 beta readout | THP-1 LPS/ATP IL-1B secretion, AlphaLISA, 16 h; hits give low values | activity change, % at 57.5 µM | 360,000 compounds, 4.7% hits; in the data active = activity change below about -50%; inconclusive = mostly about -30% to -49%
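Secreted IL-1B measured by AlphaLISA bead assay after 16 h compound exposure of THP-1 cells; compounds (final up to 57.5 uM) added 1 h before LPS (250 ng/mL) and ATP (1.25 mM) stimulation; lower signal means less secretion.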
TGFb inhibitor – blocks TGF-b signaling; HepG2 CAGA-GFP TGF-b/SMAD3 reporter, GFP fluorescence, 18 h; TGF-beta stimulated, 500 pg/mL final; Potency, µM (highest dose often 46.1 µM), hits mostly inhibitors; 410,000 compounds, 1.2% hits; AID 588855; note: nearly all actives have a fitted effect of over 65% in size
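GFP signal (ex488/em500-530) from TGF-beta-stimulated HEPG2 CAGA-GFP cells, 500 pg/mL final, 18 h at 37 degrees C in DMEM plus 1% FBS, normalized to unstimulated and DMSO-stimulated controls.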
Numbers stand for hits; i = inactive; ? = inconclusive; nt = no result shown; [ ] = remark or other dose. Unless noted, calls come from the whole dose curve; as a rule, active = well fitted curve in the direction sought with a large enough effect; inconclusive = small, poorly fitted or top-dose-only effect, or another doubt; inactive = no such curve, though single readings can be large; an effect the other way counts as inactive or inconclusive.

SMILES	HepG2 viability	TDP1 block	TDP1 cell noCPT	DT40 TDP1 CPT	IL1B secr inh	TGFb inhibitor
CCN(c1ccccc1)S(=O)(=O)c1ccc(NC(=O)c2nc(SC(C)C)ncc2Cl)cc1	i	i	18µM	21µM	nt	i
Cc1ccc(Oc2ccccc2NC(=O)CSCC(=O)Nc2cc(C)on2)cc1	i	i[0.505 µM]	10µM	8.2µM	i	i
O=C(NCCc1ccccc1)C(=O)NCC(c1ccc2c(c1)OCO2)N1CCOCC1 (stereo not given)	i	i	?	?	nt	i
COc1ccc(CNC(=O)c2ccc3nc(C)c(N(C)Cc4ccc(NC(C)=O)cc4)n3c2)cc1	i	nt	16µM	13µM	i	i
COc1ccc(Cc2nc3c4c(ncn3n2)Oc2c(ccc3ccccc23)C4c2ccc(OC)c(OC)c2)cc1 (stereo not given)	i	i	?	i	i	i
CN(C)CCC1c2ccc(Cl)cc2CCc2cccnc21 (stereo not given) (tested in a mixture with another compound)	i	i	?	i	-75	i
O=C(c1ccc(Cl)c(Cl)c1)N1CCC(=O)N(C(COCc2ccccc2)Cc2ccccc2)CC1 (stereo not given)	i	i	23µM	16µM	?	?
O=C(NCCN1CCC(n2c(=O)[nH]c3ccccc32)CC1)c1cccnc1Cl	nt	nt	i	?	?	nt
CCCC1CCC(c2ccc(C(N)=O)cc2)CC1 (stereo not given)	i	i	i	i	i	i
C/C(=N\NC(N)=S)c1ccc(Cl)s1	i	i	4.6µM	5.2µM	-79	i
CC(=O)N1c2ccc(S(=O)(=O)Nc3ccc(C)c(C)c3)cc2CC1C (stereo not given)	nt	i	nt	nt	nt	nt
CC#CCOC(=O)c1c(C)nc2sc3c(c2c1N)CC[C@@H](O)C3	i	i	11µM	i	nt	i
COc1ccc(CC(=O)N2CCN(c3cccc(Cl)c3)CC2)cc1OC	i	nt	10µM	?	i	i
COc1ccccc1-c1ccc2ncnc(N3CCN(C)CC3)c2c1	nt	i	7.31µM	9.2µM	nt	nt
Cc1cc(C(=O)Nc2c(F)cc(F)cc2Br)n(-c2ccccc2)n1	i	nt	i	i	i	i
CC(C)c1cnc2c(c1SCC(=O)NCc1ccccc1Cl)c(=O)n(C)c(=O)n2C	i	i	i	i	nt	i
COc1ccc(N2CCN(CCNC(=O)C3CCN(S(=O)(=O)c4cccs4)CC3)CC2)cc1	i	i	?	?	i	i
CC(C)(CNC(=O)c1cnn(-c2ncc3c(n2)-c2ccccc2CC3)c1C1CC1)N1CCOCC1	nt	nt	i	i[9.04 µM]	nt	nt
COc1cc(NC(=O)Cn2c([N+](=O)[O-])cnc2C)c(OC)cc1Cl	i	nt	i	i	i	i
Cc1coc2cc3oc(=O)c(CCC(=O)NCCCn4ccnc4)c(C)c3cc12	i	nt	?	?	i	i
CC(Sc1nnc(-c2ccccc2)c(-c2ccccc2)n1)C(=O)N1CCc2ccccc21 (stereo not given)	i	i	16µM	?	i	?
CC(=O)OCC1(C)CN(c2ccccc2)N(C(C)=O)C1=O (stereo not given)	i	i	21µM	?	i	i
COc1ccc(C(=O)Nc2ccccc2C(=O)Nc2cc(C)ccn2)cc1	i	nt	18µM	?	i	i
Cc1ccc(Cn2c(=O)n(CCc3ccc(Cl)cc3)c(=O)c3ccccc32)cc1	i	i	i	i	nt	i
CCOC(=O)N1CCN(C(=S)Nc2cccc(C)c2)CC1	i	i	i	i	i	i
SMILES	HepG2 viability	TDP1 block	TDP1 cell noCPT	DT40 TDP1 CPT	IL1B secr inh	TGFb inhibitor
CCc1ccc(NC(=O)CS(=O)CC(=O)Nc2ccc(-n3cnnn3)c(C)c2)cc1 (stereo not given)	i	56µM	i	i	i	i
O=C(CC1C(=O)NCCN1Cc1cccc(F)c1)NC1CCC1 (stereo not given)	i	i	i	i	-61	i
COc1cc(S(=O)(=O)N2CCN(c3ccccc3)CC2)ccc1F	i	i	?	?	i	i
COc1ccccc1N1CCN(C(c2cccs2)C(C)NC(=O)c2ccncc2)CC1 (stereo not given)	i	nt	?	21µM	i	i
CCOCCCNc1ccc(N2C(=O)C3CCCCC3C2=O)cc1[N+](=O)[O-] (stereo not given)	i	i	i	?	i	i
Nc1ncc(-c2nnnn2-c2ccc(Cl)cc2)c(-c2ccc(Cl)cc2)n1	i	i	5.8µM	4.6µM	i	i
CCOC(=O)N1CCN(Cc2nc3cc(NC(=O)CC(C)C)ccc3n2CC)CC1	i	nt	9.2µM	14.6µM	i	i
CC(C)N=C=NC(C)C	nt	i	nt	nt	nt	nt
COc1ccc(S(=O)(=O)N(CC(=O)N2CCC(C)CC2)c2ccc(C)cc2)cc1	i	nt	?	?	nt	i
C=CCOn1c(=O)c(-c2cc3ccccc3o2)[n+]([O-])c2ccccc21	i	i	18µM	i	i	i
CCn1c(C(=O)NCc2cc(Br)ccc2OC)cc2oc3ccccc3c21	i	i	?	23.1µM	nt	nt
CCn1nc(C(=O)OCC(=O)c2ccc(F)cc2)c2ccccc2c1=O	i	i	i	i	i	i
Cn1c(=O)[nH]c(=O)c2c1nc(N(CCO)Cc1ccccc1)n2CCCc1ccccc1	i	i	?	26µM	i	i
CCn1c(NCc2cccc(Cl)c2)nc2ccccc21	i	i	23.1µM	?	nt	i
O=C(Cc1ncc(C(F)(F)F)cc1Cl)NNc1cccc(F)n1	i	nt	i	i	i	i
Cc1ccc(C(=O)NC(=S)Nc2nc(-c3cccc([N+](=O)[O-])c3)cs2)c(Cl)c1	i	i	?	?	i	i
O=C(/C=C/c1ccc(O)c(O)c1)c1ccccc1O	i	i	?	11.6µM	-93.2	i
COCCNC(=O)C1(C)CCCN(Cc2ccc(-c3ccccc3)o2)C1 (stereo not given)	i	nt	?	?	i	i
Cc1ccc(F)cc1C(=O)N1CCCC(c2cc(C(=O)NCc3ccccc3)no2)C1 (stereo not given)	i	nt	?	?	i	i
C(=C1c2ccccc2Oc2ccccc21)c1ccccc1	i	nt	?	?	nt	i
O=C(O)c1ccc2cc(-c3ccc(O)c(C45CC6CC(CC(C6)C4)C5)c3)ccc2c1	nt	i	nt	nt	nt	nt
COc1cc([N+](=O)[O-])ccc1NC(=S)Nc1cc(C(=O)OC(C)C)cc(C(=O)OC(C)C)c1	i	i	?	29µM	i	i
Cc1cc(C)c(S(=O)(=O)NCc2ccc3c(c2)CCN3C(=O)c2ccccc2)c(C)c1	i	i	10.3µM	14.6µM	nt	?
CNc1nc(-c2ccccc2)[n+](-c2ccc(C)cc2)s1	i	i	5.2µM	3.3µM	-79	i
Cc1ccc(Cn2cc(S(=O)(=O)c3ccc(C)cc3)c(=O)c3cc(F)c(N4CCCC4)cc32)cc1	i	i	?	?	nt	i
COc1cccc(N2CCN(Cc3nnnn3C3CCCCC3)CC2)c1	i	i	i	i	i	i
Cc1ccc(N(C(=O)Cn2nnc(-c3ccc(F)cc3)n2)C(C(=O)NC(C)(C)C)c2ccncc2)cc1 (stereo not given)	i	i	i	i	-69	i

Compound activity (PubChem BioAssay)
